From PubChem BioAssay (NCATS)
Values joined by “and” are separate entries in the source; they are usually repeats but may differ in a detail not shown here. Identical values can stand only once. Results filed as inconclusive are left out. Active and inactive are the calls of the source. Unless noted, calls come from the whole dose curve; as a rule, active = well fitted curve in the direction sought with a large enough effect; inconclusive = small, poorly fitted or top-dose-only effect, or another doubt; inactive = no such curve, though single readings can be large; an effect the other way counts as inactive or inconclusive.

Experiments:
[1] = Drug repurposing screens with cells derived from glioblastoma tumor samples (AID 1345199); conditions: GBM patient neurospheres viability, ATP luminescence, 48 h; note: nearly all actives have a fitted effect of over 40% in size; note: potency is the fitted concentration of half-maximal effect; for activity, negative = cell killing: % is set by controls: 0 for no effect and ±100 for the full control effect
Method in brief: (§1)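 Four patient lines of CD133+ GBM neurospheres were screened at several concentrations; hits were retested in those lines plus three slower-growing GBM lines, using 48-hour treatment and ATP-based viability.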

astro = control astrocytes; experiment: as above; conditions: viability, ATP luminescence, 48 h; series mostly up to 45.9 µM
Method in brief: as §1

[2] = target: Nuclear receptor subfamily 1 group I member 2 (Rattus norvegicus) (UniProt Q9R1A7); experiment: qHTS assay for small molecule activators of the rat pregnane X receptor (rPXR) signaling pathway (AID 651751; call rule not given here; note: 0% is about no effect); conditions: rPXR reporter cells, luciferase (One-Glo), 24 h
Sequence of Nuclear receptor subfamily 1 group I member 2 (Rattus norvegicus) (Q9R1A7 whole entry, looked up): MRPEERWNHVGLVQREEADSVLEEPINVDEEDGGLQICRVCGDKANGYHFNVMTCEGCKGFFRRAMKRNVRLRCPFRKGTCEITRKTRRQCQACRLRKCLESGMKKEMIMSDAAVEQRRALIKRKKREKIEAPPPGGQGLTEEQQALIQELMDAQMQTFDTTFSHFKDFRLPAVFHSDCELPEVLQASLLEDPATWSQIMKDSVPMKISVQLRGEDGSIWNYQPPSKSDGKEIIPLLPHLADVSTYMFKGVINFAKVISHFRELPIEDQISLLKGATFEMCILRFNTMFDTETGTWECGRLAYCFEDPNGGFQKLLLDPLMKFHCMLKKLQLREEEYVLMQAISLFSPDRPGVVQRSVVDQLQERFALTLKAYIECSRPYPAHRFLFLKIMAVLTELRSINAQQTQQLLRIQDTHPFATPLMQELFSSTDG

[3] = qHTS assay for small molecule activators of the human pregnane X receptor (PXR) signaling pathway (AID 720659; call rule not given here; note: 0% is about no effect); conditions: DPX-2 HepG2 CYP3A4-luciferase, 24 h; series mostly up to 92.3 µM
[4] = qHTS assay to identify inhibitors of the type 1 interferon - major histocompatibility complex class I in skeletal muscle: Counter screen cell viability and HiBit confirmation (AID 1347412); conditions: iHSKM muscle cells + IFN-b, HiBiT or CellTiter-Glo, 24 h; note: potency is the fitted concentration of half-maximal effect; nearly all actives have a fitted effect of over 60% in size
Method in brief: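 Luminescence read-out: Nano-Glo HiBiT lytic signal from C-terminally HiBiT-tagged HLA-B in CRISPR-edited human myoblasts, plus CellTiter Glo ATP as viability counter screen. IFN-beta 4.0 ng/ml; 24 hrs treatment at 37 C, 5% CO2.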

[5] = at 45.9 µM (top of the series), tumour line B
[6] = at 45.9 µM (top of the series), tumour line D
[7] = at 46.1 µM (top of the series), tumour line C
[8] = at 46 µM (top of the series), tumour line A
[9] = at 20 µM (top of the series), tumour line C
[10] = at 21.2 µM (top of the series), tumour line B

CN1[C@@H]2CC(OC(=O)[C@H](CO)c3ccccc3)C[C@H]1[C@@H]1O[C@@H]12 (stereo partly specified)
inactive: activity, negative = cell killing [1, 5] -8.37% and 0.366% | activity, negative = cell killing [1, 6] -25.9% and -16.8% | activity, negative = cell killing [1, 7] 15.6% and -2.3% | Potency (astro)

Nc1nc2c(ncn2CCC(CO)CO)c(=O)[nH]1
inactive: activity, negative = cell killing [1, 5] -8.7% | activity, negative = cell killing [1, 6] 3.63% | activity, negative = cell killing [1, 7] -21.6% | Potency (astro)

C[C@]12CC[C@@H]3c4ccc(O)cc4CC[C@H]3[C@@H]1CCC2=O
inactive: activity, negative = cell killing [1, 5] -16.5% | activity, negative = cell killing [1, 6] -20.7% | activity, negative = cell killing [1, 7] -9.33% | Potency (astro) | max response [2] 1.32%

CN(C)CCCO[C@@H]1[C@H]2OC(C)(C)O[C@H]2O[C@@H]1C(O)CO (stereo partly specified)
inactive: activity, negative = cell killing [1, 5] -1.76% | activity, negative = cell killing [1, 6] -18.3% | activity, negative = cell killing [1, 7] -10.9% | Potency (astro)

CCN(CC)CCNC(=O)c1cc(Cl)c(N)cc1OC
inactive: activity, negative = cell killing [1, 5] -15.5% | activity, negative = cell killing [1, 6] -19.3% | activity, negative = cell killing [1, 7] 6.62% | Potency (astro)

CN(C)CCN(Cc1ccccc1)c1ccccn1
active: Potency ([1]; tumour line A) 5.62 µM
inactive: activity, negative = cell killing [1, 5] -8.05% | activity, negative = cell killing [1, 7] -4.16% | Potency (astro)

O=S(=O)(O)NC1CCCCC1
inactive: activity, negative = cell killing [1, 5] -10.5% | activity, negative = cell killing [1, 6] -5.78% | activity, negative = cell killing [1, 8] -19.1% | Potency (astro) | max response [2] 1.16% | outcome [3]

CC1(C)[C@@H]2CC[C@@]1(C)C(=O)C2
inactive: activity, negative = cell killing [1, 5] -26.7% | activity, negative = cell killing [1, 6] -2.76% | activity, negative = cell killing [1, 7] -20.2% | Potency (astro) | max response [2] 4.84% | outcome [3]

CC12CCC(CC1)C(C)(C)O2
inactive: activity, negative = cell killing [1, 5] -7.94% | activity, negative = cell killing [1, 6] 5.35% | activity, negative = cell killing [1, 7] -12.5% | Potency (astro) | max response [2] 2.12% | outcome [3]

CCN(CC)CCNC(=O)c1c(C)[nH]c(/C=C2\C(=O)Nc3ccc(F)cc32)c1C
inactive: activity, negative = cell killing [1, 7] 3.12%
active: Potency ([1]; tumour line A) 11.2 µM | Potency ([1]; tumour line D) 28.2 µM | Potency (astro) 12.6 µM | Potency ([4]; HiBiT) 3.94 µM | Potency ([4]; Viability) 7.01 µM

CCOC(=O)[C@H](CCc1ccccc1)N[C@@H](C)C(=O)N1C(=O)N(C)C[C@H]1C(=O)O
inactive: activity, negative = cell killing [1, 5] -4.44% | activity, negative = cell killing [1, 6] -4.75% | activity, negative = cell killing [1, 8] -37.7% | Potency (astro)

NCCNCCNCCN
inactive: activity, negative = cell killing [1, 5] -6% | activity, negative = cell killing [1, 6] -28.2% | activity, negative = cell killing [1, 7] -8.15% | Potency (astro) | max response [2] 9.63% | outcome [3]

O=C1c2c(O)cccc2Cc2cccc(O)c21
inactive: activity, negative = cell killing [1, 5] -7.97% | activity, negative = cell killing [1, 8] -24.5% | activity, negative = cell killing [1, 7] -8.57% | Potency (astro) | max response [2] -0.627% | outcome [3]

CCN(CC)CCNC(C(=O)OCCC(C)C)c1ccccc1 (stereo unspecified)
inactive: activity, negative = cell killing [1, 5] -12.5% | activity, negative = cell killing [1, 7] 6.2% | Potency (astro)
active: Potency ([1]; tumour line A) 25.1 µM

Cc1ccc(C(C)C)cc2c(C)ccc1-2
inactive: activity, negative = cell killing [1, 5] -9% | activity, negative = cell killing [1, 6] 5.15% | activity, negative = cell killing [1, 7] -3.49% | Potency (astro)

OCC(O)CN1CCN(c2ccccc2)CC1 (stereo unspecified)
inactive: activity, negative = cell killing [1, 5] -18.5% | activity, negative = cell killing [1, 6] -7.12% | activity, negative = cell killing [1, 7] -25.1% | Potency (astro)

CC(C)C(=O)c1c(C(C)C)nn2ccccc12
inactive: activity, negative = cell killing [1, 5] -5.19% | activity, negative = cell killing [1, 7] -20.7% | Potency (astro)
active: Potency ([1]; tumour line A) 8.91 µM

CC(CN(C)C)CN1c2ccccc2CCc2ccccc21 (stereo unspecified)
active: Potency ([1]; tumour line A) 6.31 µM
inactive: activity, negative = cell killing [1, 9] -0.604% | activity, negative = cell killing [1, 10] -19% | Potency (astro)

COc1ccc2cc1Oc1cc3c(cc1OC)CC[N+](C)(C)[C@H]3Cc1ccc(cc1)Oc1c(OC)c(OC)cc3c1[C@@H](C2)[N+](C)(C)CC3
inactive: activity, negative = cell killing [1, 5] -14.8% | activity, negative = cell killing [1, 6] -5.75% | activity, negative = cell killing [1, 7] -3.48% | Potency (astro)

CC1=C(CC(=O)O)c2cc(F)ccc2/C1=C\c1ccc(S(C)=O)cc1 (stereo unspecified)
inactive: activity, negative = cell killing [1, 5] -9.8% | activity, negative = cell killing [1, 6] -10.1% | activity, negative = cell killing [1, 7] -18.8% | Potency (astro)

O=C(O)COc1nn(Cc2ccccc2)c2ccccc12
inactive: activity, negative = cell killing [1, 5] 0.429% | activity, negative = cell killing [1, 6] -3.69% | activity, negative = cell killing [1, 7] -16.4% | Potency (astro)

CC(O)CN(CCN(CC(C)O)CC(C)O)CC(C)O (stereo unspecified)
inactive: activity, negative = cell killing [1, 5] -16.3% | activity, negative = cell killing [1, 6] 3.18% | activity, negative = cell killing [1, 8] -27.7% | Potency (astro) | max response [2] -2.51% | outcome [3]

CCCCOc1cc(C(=O)OCCN(CC)CC)ccc1N
active: Potency ([1]; tumour line A) 11.2 µM
inactive: activity, negative = cell killing [1, 9] -6.35% | activity, negative = cell killing [1, 10] -29.6% | Potency (astro)

O=C(O)[C@@H]1CSCN1
inactive: activity, negative = cell killing [1, 5] 0.874% | activity, negative = cell killing [1, 6] 4.12% | activity, negative = cell killing [1, 7] -12.1% | Potency (astro)
